Laboratory results reported in the supplement of paper PMC12632987.
The full ranking holds about 2,300 sequences; the median of “median log2 fold change of GCK-ALFA target abundance (FLAG IP / Myc IP barcode read proportion)” is about 0.095, and the lowest 2% start at about -0.47. What follows is part of a selection rich in the lowest values, with near analogues and random picks from the rest.

B1: LC3A_28_1295 (protein)
chain: SEIEKNLKEALAEAKKAKAEGKQVVITVKVPGDATQEEIELVIKGLEEIAKVLEDVPNQTIIIDVEAGVKQEHIDLLADRAEEIEKKYPNVTVIIALDED
B2: LC3A_28_1049 (protein)
chain: SPIEEELKRALEEAKEAVARGEEALIRLTIGKDATEEDVEKVLETMEEIAELTKSLPRVDIVVDVDSENKEEVTKKIAEKGEELEKKYPNVTVYIALSEE
B3: LC3A_28_1058 (protein)
chain: MSIEEQLEKALEEAKEAVKKGEEALVELKINKDSTEEDVEKVLETMKEIAELTKDLPSVSIVVDVDHENKEEVTKKVSELGDELEKKYPNVTVIIALSEE
B4: LC3A_28_738 (protein)
chain: SAIEKELEKAIKEAKEAAKAKEPKVITITVPGTANEEDIELVIKALEEIAEILKDVKDQAIIIDVDGKLDPELLKKLMDKAEEIEEKYPNVTVIIALDEE
B5: LC3A_free_8_2444 (protein)
chain: STQKLVDEVTELLDEMEERVEEKAKELGLSELDILDLSLLIGSLIAEIISAVDKSIEEIRKIVEEDMEEIIEEARELSEEIAEIVEETKERILELIDEAE
B6: LC3A_28_1082 (protein)
chain: SAVDAQIAAALAALRAAKAAGEEALLTLTLTEDATQEDVDRLIAGLEEIAELARDAARVTVVIDLDGKIPQEHIDRIADAAERIEERVPNVTVIIALDEE
B7: LC3A_free_39_2223 (protein)
chain: SEEEIEKLIKEVAKESGIDYEELKKKIEEIKEVGKLSNEQILEIVKAILEAVKAGADAKEILEEALKLTKELVAAGKSPEEIKEEILELIEDYRNLVPLD
B8: LC3A_3_1370 (protein)
chain: MEEEKAATLAELKAAGKSEETIAAVEKTLDALIEKGYEEAAKTFMELLKELKDLSDEILLAFAEDVLKAVEEEDLSEEELIKFIKEEATIARNEQEIIEL
B9: LC3A_28_1053 (protein)
chain: SAIDKQLEAALAEARAAAAAGEEALITLTIPENATEEDVEKVLATIREIAEITKDLPATTIIVDVDNKNQEEVTKKIDEVGEELAKKYPNVTVIIALSEN
B10: LC3A_28_1052 (protein)
chain: SHIDEQIEKALKEAEEAKAKGEEALIELHIGKDANEEDVEKVLETIEKIAEITKDLPSVTIIVDVDNPNKEEVTKKIDEVGEELAKKYPNVTVIIALSEE
B11: LC3A_free_46_2334 (protein)
chain: TLVVVEVDVLAPDRATAEAFVADLEARIRARLAEAGIDAEVEVELEEGPDGKTFRVTVKVRLKDPEADPQEVADLVVDAIDESAEEHGLSYIISVEIIEE
B12: LC3A_28_811 (protein)
chain: SHVDEVIAAVKEEGEKLKNSKEDVLLEVRVSGDITVEEAERLMDAIEEIARELAKNRKVYIVITAEEPISQEVLDTILDRAEEIEEKYPNVSVIVALPEE
B13: LC3A_3_1711 (protein)
chain: GEELIEEAEKILKEKGLSEETKKAVLEALKALLEKGYINAAKELIKLLKEAKDLSDEVILDFAKDVLEYVKTEDVSEEETIKKIKEEYEIAKNEEEIEEL
B14: LC3A_free_46_2301 (protein)
chain: IKVEIDIYFGAAPLEKIEEAAKRLTETAEKKAKELGAEVEIEVKITKNEDGTYTLEIRITAKVKTLEDANKFIQAISDKVDEINKELGIAAIMSIEVIEE
B15: LC3A_3_1472 (protein)
chain: LEERLEEVLKRLREAGASEEVLEAVREAYEKLKELGHEEAAKTFIEEMEKLVGLPSELLLAFAEDVLAAVEKYADDPEKLIEEIKSIAAATRNEAEIIEL
B16: LC3A_28_903 (protein)
chain: SPALESAEKALKEVKKAVAAGNQEPLVLEVKAPSTQEDVDKLLKLLEEIAEEASKLKGVSIIIDIDESVSQENRDRIIDKAEELEEKYPNVTIIIALPES
B17: LC3A_17_539 (protein)
chain: KEELKEELKKLIEEAEKLVEEVKPYIPEEAEKAKKRLKEAKKLLEEGKLKEAAELLAETADEMADAVSETEWEDPLKRTLLELEFDSLAIEAESILLKLE
B18: LC3A_28_1059 (protein)
chain: MSIEEELEEALEEAREAVERGEEALIELTIDEDATEEDVELVLETMEEIAELTKDLPRTTIVVDVDHKNKEEVTKLVSEKGDRLEKRYPNVTVIIALSEE
B19: LC3A_28_671 (protein)
chain: SALEEQLEKALAEAKKLAAKGEPGVIVIEVPGDATEEEIERLIKTLEEIAEILKDVKGSAIVIELDKDLKEEHRQRIIDAAERINEKYPNVTVIIAMEER
B20: LC3A_45_1922 (protein)
chain: MYEATLDLLVPKELAEEAYELIKKLLEELEKKRGPNFKVDYETLDASYEASKDEEDVYLEVKIYAPTEEEALDAAIEIEEELSKELGGKVASIISVKKVP
B21: LC3A_28_979 (protein)
chain: SALEKELAAKIAEAKKAAAAGEPAVITIKVSGDTNEEQLAKIIETLEEIAEILKDVKGSAIIIDIDRGVDPKHKQKLIDKGEEIEKKYPNVTVIFALEEE
B22: LC3A_36_1337 (protein)
chain: MVVIVLSAASEEVRAAEEAHYRAKGATVFAVAVEDLDEATKEEILAVVKAAGPDADIIIVAVAETEEGLAKVLKKASELADYIEEETGRTVIIEVDLVEK
B23: LC3A_141_370 (protein)
chain: KTVTFTKTFTNSSLDEVIAGMEELEKEVLAAHEKLGGGKVKVTVTVTIKNSKTGETKVIKEEFEADKETLEMIMEGVLIEAASARLTENANITVTVTLEA
B24: LC3A_28_1047 (protein)
chain: SELEENAEKAIAEARKQLEQGEEAVVTLKVPDMPTEEAVRIFRETLERLIALSKEYGGKKISVVVDFDGDQETFDAIVDIAEEAEKADPNLTVIVALSEE
B25: LC3A_28_815 (protein)
chain: MTAEEIIKQIREQAEKGKQSDEMVLIEVKISGTITEEEAKEIMEVIREESAELAKDRPVAVLIDLEAPISQEVIDLIADMAEEIEKELPNVSVIIALPEE
B26: LC3A_free_8_2554 (protein)
chain: ISEEQKAKISEVLDKAEEEIVKKAKEMGVSEEEINELEALMGFLLQDVLDALEEGPEAALKAFEEESKLIVEYAKELGEELAKEVKKVLEEAKKEIEKIL
B27: LC3A_28_1007 (protein)
chain: MSLIEKTKEEIKKALEQAEKGEDAFLEIEIPSTATKEEVEEVLKLIEEAAKEVSKLEGVKLYVVIDDSGSPEIHDLVVDRADEIEEKYPNVSVIIAYDDK
B28: LC3A_free_46_2383 (protein)
chain: YKAEIDIDFGAMDKETAEKIAEEIKKAAEEISKKYGVKVEVEVEIIEDEDGNYYLRVKITIEGEDKEKVEEAVNELIEKIDEIAEKANVSYIISVEFIDE
B29: LC3A_132_255 (protein)
chain: SKELLEKALKELKEILDKIVELLQAGKDPWPAVKELEEKAEEYAEKLSLEETEELVKESEKYAEELFAARLDPNNEEARRVLDHIEMLFESVLIEKELKS
B30: LC3A_132_254 (protein)
chain: SEELLEKALKELKELLDKIVADLKAGKDPWPTINKLYELALKYAEKLSLEETEKLAEESEKYAEELFAKELDPNDEEARRTLDIVEMLLESVLIEKELRS
B31: LC3A_132_253 (protein)
chain: SKELLEKALKELKEILDKIVELLQAGKDPWPAIKELYEKALEYAKKLSLEETEKLAEEVEAYAEKLFAERLDPNNEEARRALEHIEMLLESVLIEKELRS

What follows are binders tested against MAP1LC3A, Q9H492 (assay: median log2 fold change of GCK-ALFA target abundance (FLAG IP / Myc IP barcode read proportion) (log2 ratio); each designed protein is fused to an ALFA-tag nanobody in HEK293 cells to bring the named protein to FLAG-tagged glucokinase (GCK); Myc marks an untargeted standard; higher = target protein stabilised (more abundant)). Conditions: target protein: 3xFLAG-MCP-GCK-ALFA reporter; HEK293 landing pad (RPLP).
Method in brief: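 The readout is target abundance, the per-binder median log2 ratio of FLAG to Myc barcode read proportions. It came from HEK293 landing-pad cells carrying a recombined ALFA-nanobody-fused binder library, induced with 2 μg mL^−1 doxycycline and transfected with a plasmid for a FLAG-tagged target and a Myc-tagged standard. After 48 h, lysates were immunoprecipitated with anti-FLAG and anti-Myc, and circular RNA barcodes were reverse transcribed, amplified and sequenced. Each barcode needed a proportion of at least 10^−7 in both replicates and each binder at least 3 barcodes per replicate, a pseudocount of 10^−6 was added, and the replicates were pooled.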

How did the “median log2 fold change” value turn out when B1 was run?
The value was 0.184.

How did the “median log2 fold change” value turn out when B2 was run?
The value was 0.00401.

For B3, which “median log2 fold change” value is on record?
Its value is -0.699.

With B4 as the binder, how does the “median log2 fold change” value read?
Its value is 0.167.

Which “median log2 fold change” value does the source give for B5 here?
Its value is -0.324.

B6 was tested. Which “median log2 fold change” value did it give?
Its value is 0.081.

How did the “median log2 fold change” value turn out when B7 was run?
The value was -0.0674.

Which “median log2 fold change” value does the source give for B8 here?
Its value is 0.233.

For B9, which “median log2 fold change” value is on record?
Its value is -0.454.

How did the “median log2 fold change” value turn out when B10 was run?
Its value is -0.553.

With B11 as the binder, how does the “median log2 fold change” value read?
The value was 0.0611.

B12 was tested. Which “median log2 fold change” value did it give?
The value was -0.124.

B13 was tested. Which “median log2 fold change” value did it give?
Its value is -0.0281.

For B14, which “median log2 fold change” value is on record?
Its value is -0.0458.

B15 was tested. Which “median log2 fold change” value did it give?
Its value is 0.213.

How did the “median log2 fold change” value turn out when B16 was run?
Its value is -0.303.

B17 was tested. Which “median log2 fold change” value did it give?
The value was -0.51.

For B18, which “median log2 fold change” value is on record?
The value was -0.148.

How did the “median log2 fold change” value turn out when B19 was run?
The value was 0.0757.

How did the “median log2 fold change” value turn out when B20 was run?
Its value is -0.405.

Which “median log2 fold change” value does the source give for B21 here?
The value was -0.00812.

Which “median log2 fold change” value does the source give for B22 here?
The value was 0.15.

With B23 as the binder, how does the “median log2 fold change” value read?
The value was -0.474.

With B24 as the binder, how does the “median log2 fold change” value read?
Its value is -0.153.

B25 was tested. Which “median log2 fold change” value did it give?
The value was -0.179.

How did the “median log2 fold change” value turn out when B26 was run?
Its value is -0.0712.

B27 was tested. Which “median log2 fold change” value did it give?
The value was -0.353.

How did the “median log2 fold change” value turn out when B28 was run?
Its value is 0.115.

How did the “median log2 fold change” value turn out when B29 was run?
The value was 0.276.

B30 was tested. Which “median log2 fold change” value did it give?
The value was -0.669.

How did the “median log2 fold change” value turn out when B31 was run?
Its value is 0.0444.
